Laboratory results: ChEMBL document CHEMBL3988442, “University of Dundee, Small-Polar-MMV Screening Library” (2021)
Screen size: about 48,000 compounds; about 13,000 (27%) showed an effect of 50% or more. This is one part of the list.

Tested on: Wolbachia pipientis
Assay: Anti-Wolbachia Cell-Based Screen
Assay type: functional
Design: scale not given: in the data most compounds retested in dose-response had high values
Conditions: 5 µM

| SMILES | Percent Effect [%] |
| --- | --- |
| Cc1nc(C(=O)N2CCCC2c2cncc(CN3CCCC3)n2)co1 (stereo not drawn) | 62.39 |
| Cc1nc2c(c(NC(C)c3nnn[nH]3)n1)Cc1ccccc1OC2 (stereo not drawn) | 97.46 |
| CCOCCn1c(=O)n(CCC=C(C)C)c2cc(C(=O)O)cnc21 | -10.97 |
| Cc1cncc(C2CCCN2CCO)n1 (stereo not drawn) | 153.6 |
| CCOc1cccc(CNCc2ccc(NC(=O)NC(C)C)cc2)c1 | 132 |
| O=C(O)C1(Oc2ccccc2)CCN(c2ccncc2)CC1 | -10.06 |
| CCCN(C(=O)c1cc2c([nH]c1=O)CCCC2=O)C1CCCCC1 | -3.902 |
| Cc1cnc(N2C[C@@H]3[C@@H](C2)OCC(=O)N3C)nc1 | -11.2 |
| COCCn1cc(NC(=O)N(CCC(N)=O)Cc2ccccc2)cn1 | -7.009 |
| CC(NCC1CCN(CCO)CC1)c1ccc(Cl)cc1 (stereo not drawn) | 5.926 |
| COCC(=O)N1Cc2cn(C)nc2C(COc2cccnc2)C1 (stereo not drawn) | -3.351 |
| Cc1ccc(C)c(NC(=O)Nc2c[nH]c(=O)[nH]c2=O)c1 | -8.651 |
| CN(C)CC1CSCCCN1C(=O)c1ccc(C(C)(C)C)cc1 (stereo not drawn) | 10.83 |
| CCCn1ccnc1-c1nccn1CCC(N)=O | -22.61 |
| O=C(C1SCCc2sccc21)N1CCCCC1 (stereo not drawn) | 1.977 |
| CC(C)c1noc(C2CCCN2C(=O)CN2CCc3ccccc32)n1 (stereo not drawn) | -3.468 |
| CSCC(=O)N1CCC(c2nccn2Cc2cscn2)CC1 | -14.72 |
| CC(C)Cc1cc(NC(=O)c2ccccn2)n(C)n1 | 95.28 |
| Cc1ccsc1C(Cc1ccccc1)NC(=O)CNC(=O)C1CC1 (stereo not drawn) | -6.693 |
| Cn1cc(-c2ncnc3c2CCN(CC2CCOC2)CC3)cn1.O=C(O)C(F)(F)F (stereo not drawn) | 97.72 |
| Cn1cc(-c2cnc3n2CCC32CCN(S(C)(=O)=O)CC2)cn1 | 7.243 |
| CN(C)C(=O)c1ccn(-c2ccc3ccccn23)n1 | 2.89 |
| CC(=O)NCCNC(=O)Nc1ccc(C)cc1OCc1ccccc1 | -17.41 |
| O=C(c1cc[nH]c(=O)c1)N1CCn2c(nnc2-c2ccccc2)C1 | 1.591 |
| CCOCC1CN(CC2CCC2)Cc2nnn(CC3CC3)c21 (stereo not drawn) | 111.4 |
| CCNC(=O)C1CCCN(Cn2nc(C(C)(C)C)ccc2=O)C1 (stereo not drawn) | 2.332 |
| O=C1CC(N(C(=O)c2csc(-c3ccccc3)n2)C2CC2)C(=O)N1 (stereo not drawn) | -6.994 |

| SMILES | Percent Effect [%] |
| --- | --- |
| CN1CCC(NC(=O)NCc2csc(Br)c2)CC1 | -1.868 |
| Cn1cc(CN2CCc3c(c(COCC#N)nn3C)C2)cn1 | -10.53 |
| CC(C)[C@H]1COC(=O)N1Cc1nnc(-c2ccccc2)o1 | -6.799 |
| COCCN1CCC(NC(=O)Cn2cc(C)c3ccccc32)CC1 | -24.59 |
| COCCn1ccc2c(C(=O)Nc3nc4c(s3)CCC4)cccc21 | 149.9 |
| O=C(NCCCN1CCN(c2ncccn2)CC1)Nc1ccccn1 | 10.78 |
| O=C1Nc2ccccc2/C1=C1\CCCN1 | 133.6 |
| CC1CCCCN1CCNC(=O)c1ccccc1N1CCOCC1 (stereo not drawn) | 19.03 |
| Fc1ccc(OCCCNC2=NCCCN2)cc1.I | 81.36 |
| Cl.Cl.O[C@@H]1C[C@@](CNCc2cccc(Cl)c2)(COc2cccnc2)C[C@@H]1O | -8.733 |
| Cc1cnc(N(C)CCCc2cnn(C)c2)nc1N(C)C | 116.9 |
| CNC(=O)C1CN(c2ncccn2)CCN1Cc1ccccc1 (stereo not drawn) | 91.24 |
| O=C(N1CCCC1)N1CCOCC2(C1)CN(c1ccccc1)C(=O)CO2 (stereo not drawn) | 96.63 |
| c1cc(CNCC2Cn3nncc3CO2)ccn1 (stereo not drawn) | 7.838 |
| CC(C)Oc1ncccc1CNC(=O)N1CCC(C(N)=O)C1 (stereo not drawn) | -8.219 |
| CNCc1cn(CC2CCN(CC(C)(C)CN3CCCC3)CC2)nn1 | -11.44 |
| CNS(=O)(=O)c1ccc(CN(C)Cc2nc3ccc(F)cc3[nH]2)cc1 | 112.9 |
| COCCOc1ccc(F)cc1NCc1nc2ccccc2n1C | 110.1 |
| Cc1ccc(-c2ccnc(NC(C)c3c(C)n[nH]c3C)n2)c(C)n1 (stereo not drawn) | 5.666 |
| Cc1oc(NC(=O)C(C)N2CCN(CCO)CC2)c(C#N)c1C (stereo not drawn) | 14.13 |
| CC(C)Nc1cc(N2CCN(Cc3ccccc3)C(CCO)C2)ncn1 (stereo not drawn) | 10.47 |
| CCOC(=O)c1ccc(Nc2ccc(OC)c(N3CCCC3=O)c2)nc1 | -0.2575 |
| COc1cccc(C(CO)NC(=O)Cc2ccc(F)c(Br)c2)c1 (stereo not drawn) | 1.843 |
| O=C(N[C@@H]1CCC[C@@H](n2ccnc2)[C@@H]1O)c1ccc2c(c1)CCCC2 | 113.7 |
| OC(CN(Cc1ccccc1)Cc1ccncc1)c1ccco1 (stereo not drawn) | 6.092 |
| CNC(=O)C(C)S(=O)(=O)Cc1csc(-c2cccs2)n1 (stereo not drawn) | -15.96 |
